Activity calls are given as the source filed them. Rule for the calls: active = hit-call score of the fitted dose curve at least 0.9, where 1 is the maximum; inactive = score below 0.9.
Target: human CHK1 (CHEK1) CAMK Kinase, CHEK1 (gene 1111) (UniProt O14757)
Experiment: ERF_TW_ENZ_hCHK1: Eurofins (ERF) Enzymatic Radiometric [10 uM ATP] KinaseProfiler LeadHunter Assay for human CHK1 (CHEK1) CAMK Kinase
Procedure: ERF_TW_ENZ_hCHK1 is a biochemical, single-readout assay that uses extracted gene-proteins in a cell-free assay. Measurements were taken 0.5 hour after chemical dosing in a 96-well plate. See CHK1 Human CAMK Kinase Enzymatic Radiometric Assay [10 uM ATP], Panlabs.ERF_TW_ENZ_hCHK1 is an assay component calculated from the ERF_TW_ENZ_hCHK1 assay. It is designed to measure enzyme activity using a type of enzyme reporter as detected by scintillation counting with radiometry technology.Data from the assay component ERF_TW_ENZ_hCHK1 was analyzed at the assay endpoint, ERF_TW_ENZ_hCHK1, in the positive analysis fitting direction relative to DMSO as the negative control and baseline of activity. Using a type of enzyme reporter, loss-of-signal activity can be used to understand changes in enzymatic activity as they relate to gene CHEK1. To generalize the intended target to other relatable targets, this assay endpoint is annotated to the kinase intended target family, where the subfamily is serine/threonine kinase.
CHK1 (h) is incubated with 8 mM MOPS pH 7.0, 0.2 mM EDTA, 200 uM […], 10 mM MgAcetate and [gamma-33P]-ATP (specific activity and concentration as required). The reaction is initiated by the addition of the Mg/ATP mix. After incubation for 40 minutes at room temperature, the reaction is stopped by the addition of phosphoric acid to a concentration of 0.5%. An aliquot of the reaction is then spotted onto a filter and washed four times for 4 minutes in 0.425% phosphoric acid and once in methanol prior to drying and scintillation counting. Test Sample Requirements: Compound should be supplied in 100%DMSO. We require a stock solution at a concentration of at least 50x higher than the Final Assay Concentration of your cpd. A 10mM stock is also acceptable. When ordering fewer than 60 kinase assays, we need 120uL of 50x concentrated stock. For more than 60 assays, we need 420uL of 50xcc stock. Please apply the conversion if you provide 10mM stock solution or compounds in powder form (pre-weighed is required). From 50 cpds supplied as solids, the TAT will be extended.

human CHK1 (CHEK1) CAMK Kinase, CHEK1 (gene 1111), sequence (O14757 whole entry, looked up): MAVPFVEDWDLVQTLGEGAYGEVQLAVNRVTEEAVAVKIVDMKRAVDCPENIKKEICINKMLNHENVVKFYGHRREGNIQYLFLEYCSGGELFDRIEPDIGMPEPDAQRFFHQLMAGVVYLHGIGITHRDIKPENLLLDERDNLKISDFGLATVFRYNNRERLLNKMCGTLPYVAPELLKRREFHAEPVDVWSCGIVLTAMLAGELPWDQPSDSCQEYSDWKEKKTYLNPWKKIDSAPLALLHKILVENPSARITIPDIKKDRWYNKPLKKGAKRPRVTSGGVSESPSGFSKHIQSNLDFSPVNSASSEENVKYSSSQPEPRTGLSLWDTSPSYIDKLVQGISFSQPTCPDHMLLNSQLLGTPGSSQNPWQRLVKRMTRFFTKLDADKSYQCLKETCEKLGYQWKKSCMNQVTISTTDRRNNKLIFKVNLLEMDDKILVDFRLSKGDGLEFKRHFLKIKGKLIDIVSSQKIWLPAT

Compound | AC50 | outcome
O=C(/C=C/c1ccc(O)cc1)CC(=O)/C=C/c1ccc(O)cc1 | 2950 nM (active) | –
COc1cc(CCC(=O)CC(=O)CCc2ccc(O)c(OC)c2)ccc1O | – | inactive
COc1cc(/C=C/C(=O)CC(=O)/C=C/c2ccc(O)c(OC)c2)ccc1O | 2590 nM (active) | –

Reference: PubChem BioAssay AID2284078 (EPA ToxCast)
